A short description of the experiment: COS7 lysate on small-molecule microarray, probe aHis, 635 nm (AID 1123).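 Further: z-score combines 667nm fluorescence intensity with signal-to-noise per printed compound spot.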 The conditions noted are these: COS7 cell lysate, fluorescence, higher = more signal.
For `CCCN1C(=O)[C@]2(CCS(=O)(=O)c3ccccc3)N=C(c3ccc(OCCCO)cc3)O[C@@H]2c2ccccc21`, the composite z-score turned out to be 1.15.
`CC(C)(C)C(=O)N[C@@H](c1ccc(Cl)cc1)[C@]1(C)C[C@H]1C1CCCCC1`: the composite z-score turned out to be 2.12.
In the case of `COc1cc(CO)cc(I)c1O[C@H]1C=C(C(=O)NCCO)C[C@@H](N(CCN2CCOCC2)C(=O)C2CCOC2)[C@@H]1O` (stereo partly specified), the composite z-score was -0.204.
`C[C@]1(C(=O)NC2CC2)c2ccccc2C(=O)N(Cc2cc(C(F)(F)F)cc(C(F)(F)F)c2)[C@H]1c1ccc(CO)cc1` yielded a composite z-score of 1.28.
Then `COCCOC(=O)N1C(=O)[C@@]2(c3ccccc31)[C@H](c1ccccc1OCCO)N1[C@H](c3ccccc3)[C@H](c3ccccc3)OC(=O)[C@H]1[C@@H]2C(=O)Nc1nc2ccccc2s1`, with 1.52; and `CC(=O)NCCCC[C@@H]1NC(=O)[C@@H]2C[C@H](C(=O)NCCCCCCNC(=O)CS)[C@H](c3cccc(OCCO)c3)N2C1=O`, with 1.48; and `CCCCC(=C=CC[C@@H](O)c1ccccc1OCCO)CCO`, with 1.1.
Molecule `C=C(COC)/C(=C/C[C@H](OC(=O)c1ccncc1)c1ccc(OCCO)cc1)c1cnc2ccccc2c1` yielded a composite z-score of 1.46.
`COC(=O)[C@@]1(Cc2ccc(F)cc2)[C@@H]2[C@@H](CC(=O)[C@H]2CC(=O)C(=O)N(C)C)CN1C(=O)c1ccccc1` registered a composite z-score of 2.84.
Then `NCCCCCNC(=O)[C@@H]1C[C@@H]2C(=O)N[C@@H](Cc3ccccc3)C(=O)N2[C@@H]1c1cccc(OCCO)c1`, with 1.18; and `Cc1ccc(C(C)CC(O)C2C=CC3C(=O)N(C)C(=O)C3N2NC(=O)OC(C)(C)C)o1` (stereo unspecified), with 2.44.
